In PubChem BioAssay AID1347421 (Sanford-Burnham Center for Chemical Genomics, 2020) one finds activity data, which are given here for 68 compounds.

Molecules are shown by their SMILES. In all, about 1,500 compounds were measured (“activity”: median about 2, lowest 2% from about -18 on). For the sample, the lowest values were picked, then their nearest neighbours and some compounds at random. Activity calls are given as the source filed them.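 How the source made its calls: active means inhibition of at least 40% at 10 µM; inconclusive means no clear call, values can overlap the other calls; inactive means the rest.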

The target in this test is Sulfhydryl oxidase 1 (Homo sapiens) (UniProt O00391). Put plainly: human QSOX1 sulfhydryl oxidase inhibition – biochemical, ROS-Glo luminescence, single concentration, confirmation (AID 1347421).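 Further: 0% = DMSO wells with enzyme and 100% = wells lacking QSOX1 enzyme.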 Particulars: recombinant hQSOX1, RNase A substrate, ROS-Glo H2O2 luminescence; at 10 µM.
Chain of Sulfhydryl oxidase 1 (Homo sapiens) (O00391 whole entry, looked up): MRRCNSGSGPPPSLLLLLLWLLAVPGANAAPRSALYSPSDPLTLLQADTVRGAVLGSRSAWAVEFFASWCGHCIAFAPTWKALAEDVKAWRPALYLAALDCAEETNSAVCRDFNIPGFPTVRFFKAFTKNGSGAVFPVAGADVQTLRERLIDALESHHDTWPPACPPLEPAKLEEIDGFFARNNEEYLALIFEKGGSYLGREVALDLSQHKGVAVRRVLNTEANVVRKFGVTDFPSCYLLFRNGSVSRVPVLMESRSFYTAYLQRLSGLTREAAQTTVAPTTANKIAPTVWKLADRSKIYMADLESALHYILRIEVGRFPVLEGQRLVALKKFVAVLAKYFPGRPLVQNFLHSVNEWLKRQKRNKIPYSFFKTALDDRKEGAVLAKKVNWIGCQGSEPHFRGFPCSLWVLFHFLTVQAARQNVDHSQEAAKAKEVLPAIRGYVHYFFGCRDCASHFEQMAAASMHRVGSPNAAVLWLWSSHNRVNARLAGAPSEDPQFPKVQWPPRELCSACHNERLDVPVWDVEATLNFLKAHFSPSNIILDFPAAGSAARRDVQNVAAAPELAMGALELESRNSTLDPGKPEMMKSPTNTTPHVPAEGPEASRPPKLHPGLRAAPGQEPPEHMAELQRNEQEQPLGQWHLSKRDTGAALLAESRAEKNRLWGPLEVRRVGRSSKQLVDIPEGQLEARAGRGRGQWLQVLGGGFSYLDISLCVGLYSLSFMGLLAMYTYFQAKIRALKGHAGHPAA
Regarding `COc1ccc(OC)c(-c2nc(CN3CCN(C(=O)c4ccco4)CC3)c(C)o2)c1`, the activity was -4% (inactive).

Regarding `C=CCn1cc(CNC2CC(=O)N(Cc3cccc(F)c3)C2)c(C)n1` (stereo not drawn), the activity is -1.3% (inactive). The figure for `CC(C)Cn1c(CN(C)Cc2ccco2)cnc1S(=O)(=O)CC1CCCO1` (stereo not drawn) is 4.1%. The figure for `O=C1CN(c2nc3nonc3nc2NC2CCCC2)CCN1C1CCCC1` is -1.2% (inactive). The figure for `CC(C)Oc1cccc(C(=O)Nc2ncn[nH]2)c1` is -3.3% (inactive). Turning to `O=C(CCN1CCCO1)N1CCCC(N2CCN(c3cccc(C(F)(F)F)c3)CC2)C1` (stereo not drawn), the activity was -0.1% (inactive).

`CCn1c(SCC(=O)N2CCCCCC2)nc2ccccc21`: the activity was -11.6% (inactive).

For the compound `O=C(Cn1nnc(-c2cccs2)n1)NCCC1=CCCCC1`, the activity was -7.9% (inactive). Regarding `CC(=O)c1cccc(OCc2cc(C(=O)N(CC3CC3)CC3CCCO3)no2)c1` (stereo not drawn), the activity was 0.5%.

Consider `Cc1nc(C)c(CN2C[C@H]3OC(=O)N(CCCc4ccc(F)cc4)[C@H]3C2)nc1C`, for which the activity came out at 8.2%. With `COc1ccc(-c2noc(CN3CCC(C)CC3)n2)cc1OC`, the activity is -16% (inactive). For `COc1ccccc1Oc1ncccc1CNCC1CCOC1` (stereo not drawn), the activity stood at 2.6%. The figure for `COc1ccc(C2CC(=O)c3cnc(NC4CC4)nc3C2)cc1` (stereo not drawn) is 3.9%; for `COC(=O)C1CCCCN1C(=O)c1ccc2oc(C(C)C)nc2c1` (stereo not drawn) it is 4.4%; for `c1ccc(Cc2nn3c(-c4cccs4)nnc3s2)cc1` it is -5.3% (inactive). The figure for `CC(C)CCCC1CN(C(=O)CCC(N)=O)CCO1` (stereo not drawn) is 6.8%; for `O=C(NCc1ccc2c(c1)OCO2)C1CCC(=O)N(CCc2cccc(F)c2)C1` (stereo not drawn) it is -2% (inactive); for `CCOC(=O)c1nc(-c2ccc(F)cc2)no1` it is -21.6% (inactive). The result for `COc1cccc(-c2n[nH]c3c2CN(CCc2ccccc2)CC3)c1` reads 5.1%; that for `O=C(Nc1ccc(-c2nc3ccccc3[nH]2)cc1)c1ccccn1`, 5.8%; that for `COc1ccc(F)c(CN2CCCC3(CCN(S(=O)(=O)N(C)C)C3)C2=O)c1` (stereo not drawn), 0.3%. Regarding `CN(C)CCC1CN(C(=O)CSc2ccccc2)CCO1` (stereo not drawn), the activity is 4.2%. The figure for `CN(C)S(=O)(=O)c1cccc(S(C)(=O)=O)c1` is 8.2%; for `Cc1cc(C)c(S(=O)(=O)Nc2ncn[nH]2)c(C)c1` it is -18.4% (inactive). The figure for `Cc1ccc(NC(=O)c2cc(C)c(C)o2)cc1C` is -0.4% (inactive); for `Cc1nc2sccn2c1C(=O)N1CCCC(N(C)Cc2ccccc2)C1` (stereo not drawn) it is -0.3% (inactive); for `Cc1cc(Br)c(S(=O)(=O)NCc2ccncc2)cc1C` it is 3.4%. As to `CSc1ncc(CN2CCCC(C(=O)c3cccc(OC(C)C)c3)C2)cn1` (stereo not drawn), the activity came to 8.6%. The result for `O=C(CCC1CCCN(C/C=C/c2ccc(F)cc2)C1)N1CCCC1` (stereo not drawn) reads -1.2% (inactive); that for `COC(=O)c1ccc(CNC(=O)CC2C(=O)NCCN2Cc2cccs2)cc1` (stereo not drawn), 2.8%. The result for `CC1CCN(Cc2nnnn2CCCC(=O)N(C)CCC(O)c2ccccc2)CC1` (stereo not drawn) reads 7.2%; that for `O=C(NCCc1ccc(Cl)cc1)c1cccc(-n2cnnc2)c1`, -1% (inactive); that for `Cc1cc(CNCc2cccc(OCC(O)CN3CCCCCC3)c2)on1` (stereo not drawn), -2.7% (inactive).

Turning to `O=c1c2ccccc2nc(NCCO)n1Cc1ccccc1`, the activity is -20.3% (inactive).

Regarding `Cc1ccc(S(=O)(=O)NC2CCCCC2)cc1C(N)=O`, the activity is -20.3% (inactive). The result for `Cc1oc(-c2ccccc2Cl)nc1CN(Cc1cnn(C)c1)C(C)C` reads 5.9%; that for `Cn1ccnc1C1CCCCN1Cc1c(C(=O)N2CCCCCCC2)nc2sccn12` (stereo not drawn), 10.8%. Turning to `Fc1ccccc1-c1noc2c1CN(Cc1ccc3c(c1)OCCO3)CC2`, the activity was -4.5% (inactive).

Take `CCCn1cc(CN2CCOC(CCc3ccccc3)C2)c(C)n1` (stereo not drawn): the activity was -1.5% (inactive). The figure for `COCCN1CCC(CN(Cc2ccncc2)Cc2csc(C(C)=O)c2)CC1` is -7.9% (inactive); for `Cc1occc1C(=O)Nc1ccc([N+](=O)[O-])cn1` it is 17.1%. The result for `O=C(Nc1ccccc1C(=O)NC1CC1)c1ccccc1Cl` reads 11.7%; that for `C=CCC1(CC=C)CCCN1C(=O)c1cn(CC2COc3ccccc3O2)nn1` (stereo not drawn), -0.3% (inactive); that for `COCCn1c(CN(C)Cc2cccnc2)cnc1S(=O)(=O)CC(C)(C)C`, 7.7%.

With `Cc1ccccc1C(=O)Nc1ccccc1C(=O)N(C)C`, the activity is -20% (inactive). The figure for `O=C(Nc1ccc2c(c1)OCCO2)c1ccc(=O)[nH]n1` is -1.3% (inactive). The figure for `O=C(C1CCCO1)N1CCc2[nH]nc(-c3ccc(C(F)(F)F)cc3)c2C1` (stereo not drawn) is -2.9% (inactive). Consider `COc1cccc(CC2CN(C3CCSCC3)CCO2)c1` (stereo not drawn), for which the activity is 10.9%. `O=C(Nc1ccccc1N1CCN(C(=O)c2ccc(Cl)cc2)CC1)c1ccco1`: the activity amounted to 0.8%. As for `O=C(NCc1ccccc1)N1CCN(CCO)CC1`, the activity was 2.5%. For the compound `c1ccc(-c2nn3c(-c4cccs4)nnc3s2)nc1`, the activity was -20.4% (inactive).

Consider `C=CCn1nnnc1NCc1ccc(F)cc1`, for which the activity was 7.4%.

Consider `COc1ccc(OC2CCN(C(=O)C3CC3)CC2)c(C(=O)NCCCN2CCOCC2)c1`, for which the activity was 2%. For the compound `CCOC(=O)c1cccc(CSc2n[nH]c(N)n2)c1`, the activity is -1.9% (inactive). The figure for `CN(CCOc1ccccc1)Cc1nc(-c2ccccn2)no1` is 3.2%; for `O=C(c1ccc(-c2ccccc2)c(F)c1)C1CCCN(C(=O)CCc2cnccn2)C1` (stereo not drawn) it is 9.5%; for `CN(CCc1ccccn1)c1ncccc1CNC1CSCCSC1` it is -4% (inactive). The result for `Cc1occc1-c1nnc2sc(CCc3ccccc3)nn12` reads -18.1% (inactive). With `OC(COc1ccccc1CNCCc1cnccn1)CN1CCSCC1` (stereo not drawn), the activity was 7.9%. On to `FC(F)(F)c1cc(-c2ccco2)nc(NCc2cccs2)n1`, for which the activity was -4.8% (inactive). The result for `CSc1ncc(CN2CCCC(CO)(CCOc3ccccc3)C2)cn1` (stereo not drawn) reads 10.5%; that for `CN(C)CCC1CN(Cc2cnc(-c3ccccc3)s2)CCO1` (stereo not drawn), -0.6% (inactive); that for `CC(C)Oc1cccc(NC(=O)c2ccccc2Cl)c1`, -28.9% (inactive).

As to `CC(C)CCCC1CN(C(=O)c2ccc(N3CCN(C)CC3)cc2)CCO1` (stereo not drawn), the activity was 6.6%. The result for `Cc1nc(-c2ccc(CN3CCC(CCn4cccn4)CC3)cc2)[nH]c(=O)c1F` reads 7.1%.

Consider `COc1cc(CN2CC[C@@H](N3CCCCCC3)[C@H](O)C2)ccc1F`, for which the activity amounted to 0.7%. The result for `CN(CCc1ccccn1)[C@@H]1CCN(Cc2ccc(C#CCO)s2)C[C@H]1O` reads 4.2%; that for `O=C(Nc1n[nH]c(C2CCCCC2)n1)N1CCOC2(CCCC2)C1`, 1%.
